Measurements taken from PubChem BioAssay (EPA / NIEHS).
Active and inactive are the calls of the source. How the source made its calls: active means hit-call score of the fitted dose curve at least 0.9, where 1 is the maximum; inactive means score below 0.9.

biological target: Bile acid receptor (Homo sapiens) (UniProt Q96RI1); experiment: ATG_IR1_CIS: Attagene CIS-FACTORIAL HepG2 Assay for human Nuclear Receptor Subfamily 1 Group H Member 4 (NR1H4), IR1 submotif (AID 2282946); settings: IR1 reporter transcription, actives raise or lower the signal
Sequence (Q96RI1 whole entry, looked up): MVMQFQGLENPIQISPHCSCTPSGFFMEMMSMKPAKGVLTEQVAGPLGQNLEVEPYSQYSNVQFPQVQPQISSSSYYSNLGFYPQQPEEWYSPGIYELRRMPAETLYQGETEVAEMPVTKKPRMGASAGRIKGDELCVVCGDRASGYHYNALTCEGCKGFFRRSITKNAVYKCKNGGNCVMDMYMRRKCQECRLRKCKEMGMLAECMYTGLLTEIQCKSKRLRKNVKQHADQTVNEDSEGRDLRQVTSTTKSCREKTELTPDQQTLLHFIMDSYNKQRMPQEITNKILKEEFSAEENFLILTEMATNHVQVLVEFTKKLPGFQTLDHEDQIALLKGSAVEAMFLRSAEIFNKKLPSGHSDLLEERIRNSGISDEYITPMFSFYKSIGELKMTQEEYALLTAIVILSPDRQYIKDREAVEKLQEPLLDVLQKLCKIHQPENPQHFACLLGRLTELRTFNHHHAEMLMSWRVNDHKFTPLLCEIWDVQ
Experimental: ATG_CIS is a cell-based, multiplexed-readout assay that uses HepG2, a human liver cell line, with measurements taken at 24 hours after chemical dosing in a 24-well plate.ATG_IR1_CIS is one of 52 assay component(s) measured or calculated from the ATG_CIS assay. It is designed to make measurements of mRNA induction, a form of inducible reporter, as detected with fluorescence intensity signals by Reverse transcription polymerase chain reaction (RT-PCR) and Capillary electrophoresis technology.Data from the assay component ATG_IR1_CIS was analyzed into 1 assay endpoint. This assay endpoint, ATG_IR1_CIS, was analyzed with bidirectional fitting relative to DMSO as the negative control and baseline of activity. Using a type of inducible reporter, measures of mRNA for gain or loss-of-signal activity can be used to understand the reporter gene at the transcription factor-level as they relate to the gene NR1H4. Furthermore, this assay endpoint can be referred to as a primary readout, because this assay has produced multiple assay endpoints where this one serves a reporter gene function. To generalize the intended target to other relatable targets, this assay endpoint is annotated to the nuclear receptor intended target family, where the subfamily is non-steroidal.
Human liver HepG2 cells are transiently transfected with multiple reporter transcription units (MRTUs) in 6-well plates using FuGene 6 reagent (Roche; 3 ml FuGene/1 mg DNA). The MRTU constructs are regulated by a cis-regulating element (promoter). […] A major difference between the CIS and TRANS system is that in CIS activities of endogenous TFs are measured, whereas the TRANS assay evaluates changes in activities of exogenous, chimeric NR-Gal4 proteins. […] At the end of 24 hour incubation, total RNA was isolated using TriZol reagent (Invitrogen). The isolated RNA is then reverse-transcribed using oligo(dT) primer and Mo-MLV reverse transcriptase (Invitrogen) with DNAse I (Ambion) treatment for 30 min. The one-tenth of the produced cDNA was amplified by PCR using Taq DNA polymerase (Invitrogen) and two reporter sequence-specific primers. The PCR products were fluorescently labeled by primer extension with 6-arboxyfluorescein (6-FAM) 5'-labeled reporter sequence-specific primer (2 min at 95 C, 20 s at 68 C and 10 min at 72 C) and these products were digested with 5U of HpaI (New England Biolabs) for 2h at 37 C. The fragments were purified using Qiaquick PCR columns (Qiagen), analyzed on an ABI 3130xL genetic analyzer (Applied Biosystems) with peak positions identified by using a set of X-rhodamine (ROX)-labeled MapMarker1000 molecular weight standards (BioVentures). The raw capillary electrophoresis data was processed using Attagraph software (Attagene).

| SMILES | outcome | AC50 |
| --- | --- | --- |
| OCC#CCO | inactive | – |
| C[C@H]1C[C@@H](O)CC(C)(C)C1 | inactive | – |
| CCCCOCC | inactive | – |
| Cc1ccc(N)c(S(=O)(=O)O)c1 | inactive | – |
| C=CC(=O)OCCCC | inactive | – |
| Nc1ccc(N)c2c1C(=O)c1ccccc1C2=O | inactive | – |
| CCOC(=O)c1ccc(N)cc1 | inactive | – |
| COC(=O)c1ccc([N+](=O)[O-])cc1 | inactive | – |
| O=C1NC2NC(=O)NC2N1 (stereo not given) | inactive | – |
| COc1ccc(CCN2CCC(Nc3nc4ccccc4n3Cc3ccc(F)cc3)CC2)cc1 | inactive | – |
| CCN(CC)C(=O)N(CC)CC | inactive | – |
| CCCCCCCCCCCCCCCC(=O)OC/C=C(C)/C=C/C=C(C)/C=C/C1=C(C)CCCC1(C)C | inactive | – |
| C#CC(C)N(C)C(=O)Nc1ccc(Cl)cc1 (stereo not given) | inactive | – |
| CCc1cc(C(C)(C)C)c(O)c(C(C)(C)C)c1 | inactive | – |
| CCC1(c2ccccc2)C(=O)NCNC1=O | inactive | – |
| O=C(O)CCCCCCCCCCCC(=O)O | inactive | – |
| CC(=O)OCCCc1ccccc1 | inactive | – |
| O=C1CCCC=CCCCCCCCCCC1 | inactive | – |
| CCCCCCCCCCCC(=O)OC[C@@H](O)[C@H]1OC[C@H](O)[C@H]1O | inactive | – |
| CCOC(=O)[C@@H](C)Oc1ccc(Oc2nc3ccc(Cl)cc3o2)cc1 | inactive | – |

| SMILES | outcome | AC50 |
| --- | --- | --- |
| CC1(C)COCN1 | inactive | – |
| O=C(O)CNc1ccccc1 | inactive | – |
| COc1ccc(OC)c(N=Nc2c(O)ccc3ccccc23)c1 | inactive | – |
| COc1ccc(N)c([N+](=O)[O-])c1 | inactive | – |
| C=CC(C)C#N (stereo not given) | inactive | – |
| CC(C=O)Cc1ccc(C(C)(C)C)cc1 (stereo not given) | inactive | – |
| CCCCCCCCSCCO | – | 151 µM (active) |
| C[C@H](CCC(=O)NCC(=O)O)[C@H]1CC[C@H]2[C@@H]3[C@H](O)C[C@@H]4C[C@H](O)CC[C@]4(C)[C@H]3C[C@H](O)[C@]12C | inactive | – |
| CCCOCCO | inactive | – |
| CCCCCCCC(=O)OCCCCCC | inactive | – |
| CC(C)C(OC(=O)c1ccccc1)C(C)(C)COC(=O)c1ccccc1 (stereo not given) | inactive | – |
| COC(C)(C)CCCC(C)CC=O (stereo not given) | inactive | – |
| COc1cc([C@@H]2c3cc4c(cc3[C@@H](O[C@@H]3O[C@@H]5CO[C@@H](C)O[C@H]5[C@H](O)[C@H]3O)[C@H]3COC(=O)[C@H]23)OCO4)cc(OC)c1O | inactive | – |
| CCCCC(CC)(CO)CO | inactive | – |
| Nc1ccc2cc(S(=O)(=O)O)cc(O)c2c1N=Nc1ccccc1C(F)(F)F | inactive | – |
| CC1C2CC(CC2C2CCCC(O)C2)C1(C)C (stereo not given) | inactive | – |
| CCCC(C)=O | inactive | – |
| Cc1ccc(C)o1 | inactive | – |
| CC(=O)Nc1ccc(C(=O)CCl)cc1 | – | 33.4 µM (active) |
| COC(=O)Nc1ccc(Cl)c(Cl)c1 | inactive | – |
